Among the data in PubChem BioAssay AID434962 (The Scripps Research Institute Molecular Screening Center, 2010) are inhibition values, retold here.

Molecules are shown by their SMILES. Hit rate of the full screen: of about 320,000 compounds, about 1,300 (0.41%) were called active.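 How the source made its calls: active means percent inhibition above the average of all tested compounds plus 3 SD, set per screening campaign (cut at about 16% in these data); inactive means the rest.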 What follows is part of a selection rich in actives, with near analogues and random picks from the rest.

Broadly, the inhibition is the drop in the measured response relative to a control, in per cent.

For the assay, the target named is Insulin-degrading enzyme (Homo sapiens) (UniProt P14735). Description: human IDE inhibitors in live cells, primary screen, fluorescence polarization, HEK cells, FAbetaB substrate (AID 434962).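 Further: IDE supplied by intact live HEK cells; FP after avidin binding of uncleaved biotin substrate so inhibition keeps polarization high; 0% = DMSO wells and 100% = 60 µM reference IDE inhibitor Ii1.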 To be noted: FAbetaB cleavage, at 5.59 µM, active compounds read high. (Fluorescence polarisation rises when a labelled molecule tumbles more slowly, as on binding a larger partner.)
Insulin-degrading enzyme (Homo sapiens), sequence (P14735 whole entry, looked up): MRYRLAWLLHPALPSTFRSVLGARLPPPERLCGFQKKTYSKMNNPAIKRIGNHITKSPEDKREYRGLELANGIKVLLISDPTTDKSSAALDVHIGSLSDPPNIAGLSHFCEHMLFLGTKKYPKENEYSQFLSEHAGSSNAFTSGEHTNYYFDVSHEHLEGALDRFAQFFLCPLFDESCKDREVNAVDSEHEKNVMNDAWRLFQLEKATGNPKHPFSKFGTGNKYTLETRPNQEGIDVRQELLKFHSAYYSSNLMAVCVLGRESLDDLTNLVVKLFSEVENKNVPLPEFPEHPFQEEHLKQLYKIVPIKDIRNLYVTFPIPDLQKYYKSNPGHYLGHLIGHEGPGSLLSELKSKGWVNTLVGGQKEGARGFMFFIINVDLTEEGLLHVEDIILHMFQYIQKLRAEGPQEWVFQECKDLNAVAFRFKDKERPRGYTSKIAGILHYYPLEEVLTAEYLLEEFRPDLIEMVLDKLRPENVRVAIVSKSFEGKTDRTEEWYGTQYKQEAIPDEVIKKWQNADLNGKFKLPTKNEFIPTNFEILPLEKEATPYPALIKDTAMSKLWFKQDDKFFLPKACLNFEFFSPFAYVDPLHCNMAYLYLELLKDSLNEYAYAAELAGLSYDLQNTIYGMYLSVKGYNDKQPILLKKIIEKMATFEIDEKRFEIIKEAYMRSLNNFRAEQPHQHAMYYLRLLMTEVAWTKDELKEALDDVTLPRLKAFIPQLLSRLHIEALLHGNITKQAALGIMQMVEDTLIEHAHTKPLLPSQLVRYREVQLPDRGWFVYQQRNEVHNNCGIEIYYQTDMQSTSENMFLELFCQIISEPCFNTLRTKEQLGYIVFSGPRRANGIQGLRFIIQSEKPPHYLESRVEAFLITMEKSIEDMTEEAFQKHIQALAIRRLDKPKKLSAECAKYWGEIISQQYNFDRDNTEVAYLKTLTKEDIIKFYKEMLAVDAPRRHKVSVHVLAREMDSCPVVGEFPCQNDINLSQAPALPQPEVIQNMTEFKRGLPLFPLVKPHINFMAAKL
As for `O=C(Nc1cccc(NC(=O)N2CCN(c3ccccc3)CC2)c1)N1CCN(c2ccccc2)CC1`, the inhibition was 3.98% (inactive).

In the case of `CS(=O)(=O)N(Cc1ccccc1Cl)c1ccc(C(=O)NCc2cccnc2)cc1`, the inhibition was 12.1% (inactive).

In the case of `COc1ccc(C)cc1NC(=O)c1cc(-c2ccccc2)nc2c1cnn2C(C)C`, the inhibition is 1.05% (inactive). Take `O=C(c1cccs1)n1nc(NCc2ccccc2)nc1NCc1ccccc1`: the inhibition is -0.3% (inactive). For `N#CC1=C(N)Oc2c(ccc3cccnc23)C1c1ccncc1` (stereo not given), the inhibition was 0.4% (inactive). Consider `CCc1nn(CCCC(=O)Nc2ccc(C)c(C)c2)c(=O)c2cc3occc3n12`, for which the inhibition was 1.46% (inactive).

With `Cc1ccc2c(c1)c1ncn(CCC3=CCCCC3)c(=O)c1n2C`, the inhibition is 4.46% (inactive). For `O=C(/C=C(O)/C=C/c1ccc(O)cc1)/C=C/c1ccc(O)cc1` the value was 138% (active). For `CCc1ccc(N(CC(=O)NCc2cccnc2)S(=O)(=O)c2ccccc2)cc1` the value was 8.22% (inactive); for `C=CCOc1cccc(C2C(C(=O)c3ccc(C)o3)=C(O)C(=O)N2CCCn2ccnc2)c1` (stereo not given), 1.55% (inactive); for `Oc1ccc(N=Cc2sc3ccccc3c2Cl)cc1`, 0.23% (inactive).

For the molecule `O=C(Nc1ccccc1)N1CCN(C2c3ccccc3-c3ccccc32)CC1`, the inhibition was 0.11% (inactive). For `COc1ccccc1-c1n[nH]c2c1[C@H](C)CC[C@H]2C(C)C` the value was 0.94% (inactive); for `COc1cccc2cc(C(N)=O)/c(=N\NC(=O)c3ccccc3)oc12`, -0.22% (inactive). As to `CC(OC(=O)c1ccc2noc(-c3ccccc3)c2c1)C(N)=O` (stereo not given), the inhibition is 8.12% (inactive).

Regarding `O=C(CSc1nnc(CNC(=O)c2ccc(F)cc2)o1)Nc1ccc2c(c1)OCO2`, the inhibition was 1.15% (inactive). For `O=C(/C=C/c1ccc(N2CCOCC2)cc1)c1ccccc1` the value was 20.5% (active); for `NC(=O)NC(=O)CSc1nc2cc([N+](=O)[O-])ccc2n1-c1cccc(C(F)(F)F)c1`, -2.07% (inactive). Regarding `Cc1ccc2nc(/C(C#N)=C\c3ccc(OC(=O)c4cccs4)cc3)[nH]c2c1`, the inhibition is 6.77% (inactive).

As for `Cc1c(C)c2ccc(OCC(=O)N3CCC(C(=O)O)CC3)c(C)c2oc1=O`, the inhibition is 9.3% (inactive). For `N#C/C(=C(/O)COc1cccc2ccccc12)c1nc2ccccc2[nH]1` the value was -1.21% (inactive). For `COc1ccc(NS(=O)(=O)c2ccc(NC(=S)NC(=O)/C=C/c3ccc(C)cc3)cc2)nn1` the value was 24.2% (active); for `CC(=O)c1cc(NC(=O)c2ccccc2)c(=O)oc1/C=C/N(C)C`, 16.3% (active); for `COc1ccc2c(c1)c1nc3n(c(=O)c1n2CC(=O)Nc1ccccc1)CCS3`, -0.03% (inactive).

In the case of `CCOc1ccccc1Nc1ccc2nonc2c1[N+](=O)[O-]`, the inhibition is -3.97% (inactive). Take `CCOC(=O)N1CCN(C(=O)CSc2nc(=O)n3cccc(C)c3n2)CC1`: the inhibition was -1% (inactive). In the case of `CC(C)C(=O)Nc1c(O)c2ccccc2[nH]c1=O` it was -1.36% (inactive).

As for `CCOC(=O)CNC(=O)/C(=C\c1ccc(F)cc1)NC(=O)c1ccccc1`, the inhibition was -3% (inactive).

Turning to `CCOC(=O)c1c(C)n(C)c2ccc(OC)c(NS(=O)(=O)CC)c12`, the inhibition was -2.79% (inactive).

Regarding `Cc1cc(C)c(/C=C2\C(=O)Nc3ccccc32)[nH]1`, the inhibition was 66.2% (active). Consider `CN(C)CCCNC(=O)/C=C/c1ccc(OCc2c(F)cccc2Cl)cc1`, for which the inhibition was 5.4% (inactive). For the molecule `CCCCN(C1CCS(=O)(=O)C1)S(=O)(=O)c1ccc(C(C)C)cc1` (stereo not given), the inhibition was 5.43% (inactive). In the case of `Cc1ccccc1NC(=O)c1nn(-c2ccc(F)c(F)c2)ccc1=O` it was -4.03% (inactive).

On to `O=C(c1cccnc1)N(c1cc2sc(=O)oc2c2ccccc12)S(=O)(=O)c1ccccc1`, for which the inhibition was 20.4% (active).

For the molecule `CN1C(C)(C)CC(NC(=O)CCC(=O)NC2CC(C)(C)N(C)C(C)(C)C2)CC1(C)C`, the inhibition was 0.6% (inactive). For `CCN1CCCC1CNc1ncnc2c1[nH]c1ccc(F)cc12` (stereo not given) the value was 17% (active). For `COc1ccc(/C=C(\C#N)c2c[nH]c3ccccc23)cc1`, the inhibition is -0.68% (inactive).

As to `O=C(Oc1c(-c2ccco2)oc2ccccc2c1=O)c1cccnc1`, the inhibition is 68.4% (active). In the case of `CCOc1cc(-c2conc2N)cc(OCC)c1OCC`, the inhibition is 0.37% (inactive).

On to `CCCNC(=O)CSc1nc(Cc2ccccc2)nc2ccccc12`, for which the inhibition was 4.52% (inactive). Turning to `CCCC(=O)Nc1c(O)c2ccccc2[nH]c1=O`, the inhibition is 20.6% (active). `Clc1ccccc1-c1cc(COc2ccc3ccccc3c2)no1`: the inhibition is 3.18% (inactive).

For `OC(c1nc2ccc(F)cc2[nH]1)C(O)c1nc2ccc(F)cc2[nH]1` (stereo not given), the inhibition is 6.32% (inactive). For `Cc1cccc(-n2c(Cc3cc(=O)[nH]c(=O)[nH]3)nnc2SCC(=O)Nc2cccc(C(F)(F)F)c2)c1`, the inhibition is 18.2% (active). For `Cc1nnc2n1N=C(c1ccc3c(c1)NC(=O)CO3)CS2` the value was 4.61% (inactive); for `Cc1ccc(-c2cc(C(=O)N3CCc4ccccc4C3)no2)cc1`, -0.51% (inactive). In the case of `CC(=O)Nc1ccc(S(=O)(=O)N2CCN(CCCOc3cc(C)ccc3C)CC2)cc1` it was -1.56% (inactive). On to `Cc1ccccc1NC(=O)C(C)c1ccc(-c2ccccc2)c(F)c1` (stereo not given), for which the inhibition is 4.53% (inactive). For `CC(C)OCCCNc1ncnc2c1[nH]c1ccc(F)cc12` the value was 27.3% (active); for `Cc1ccc(C(=O)c2ccc(N3CCN(C)CC3)c([N+](=O)[O-])c2)cc1`, -2.73% (inactive).

In the case of `CN1C(=O)/C(=C/C=C2\SCCN2C)OC1=S`, the inhibition is 25.2% (active). On to `COc1ccc(C2C=C(c3ccc(Br)cc3)Nc3nc(NS(C)(=O)=O)nn32)cc1` (stereo not given), for which the inhibition was 76.7% (active). With `Cc1ccccc1-n1c(C)cc(/C=N/NC(=O)c2ccc(CN3CCOCC3)cc2)c1C`, the inhibition is -1.59% (inactive). In the case of `Cc1ccc(S(=O)(=O)N2CCN(C(=O)COC(=O)CNC(=O)c3ccc(C(C)(C)C)cc3)CC2)c(C)c1`, the inhibition was 1.73% (inactive).

Take `COc1ccc(/C=C2\CCCC3C2=NN(C(=O)c2scnc2C)C3c2ccc(OC)cc2)cc1` (stereo not given): the inhibition is -0.54% (inactive). For `CCN1/C(=C/c2ccc3ccc(C)cc3[n+]2CC)Sc2ccccc21` the value was 31.9% (active); for `CCOc1ccc(C2=CC(c3ccccc3)n3ncnc3N2)cc1` (stereo not given), 7.53% (inactive). As to `CCCC1CCC(=NNC(=S)NCCc2ccccc2)CC1` (stereo not given), the inhibition is 1.89% (inactive). For `COc1ccc2c(-c3ccccc3)cc(SCC(=O)N(C)C3CCS(=O)(=O)C3)nc2c1` (stereo not given) the value was -3.71% (inactive). For `CN(C)/C=C/C(=O)c1cnc2sccn2c1=O` the value was -1.17% (inactive); for `Cc1cc2[nH]ncc2cc1NC(=S)NC(=O)c1ccccc1`, -2.99% (inactive). As for `CN(C)/C=C1/Nc2ccccc2C1=O`, the inhibition is 1.5% (inactive).

As for `COc1ccc(CCNC(=O)CC2SC(=Nc3cc(C)cc(C)c3)NC2=O)cc1OC` (stereo not given), the inhibition is 2.28% (inactive). In the case of `CS(=O)(=O)N(Cc1ccccc1)c1ccc(C(=O)NN=C2CCCCCC2)cc1`, the inhibition was 18.7% (active).

For `CC1=CC(C)(C)Nc2ccc(OC(=O)C(Cc3ccccc3)N3C(=O)C4CCCCC4C3=O)cc21` (stereo not given), the inhibition is -5.52% (inactive).

For `Cn1cncc1C#Cc1c(-c2ccsc2)sc2ccccc12`, the inhibition was 2.04% (inactive). On to `COC1=C/C(=C/c2c(N)n3nc(CC(=O)N4CCOCC4)sc3nc2=O)C=CC1=O`, for which the inhibition is 12.1% (inactive). With `CC(C)(C)C(=O)Nc1c(Br)c(C2CC2)nn1-c1ccccc1`, the inhibition was 0.92% (inactive).

Regarding `COc1ccc(NC(=O)CSc2nnc(C3CC3)n2C)cc1S(=O)(=O)N1CCCCC1`, the inhibition was 0.43% (inactive). Take `CCOC(=O)C(CC)/C(C)=N\NC(=O)c1cccc(C)c1` (stereo not given): the inhibition is -1% (inactive). Turning to `Cc1cccc(OCC(O)CN2CCN(CCN3C(=O)c4cccc5cccc(c45)C3=O)CC2)c1C` (stereo not given), the inhibition is -8.18% (inactive). On to `CCN1/C(=C\c2ccc3ccccc3[n+]2CC)Sc2cc(C)ccc21`, for which the inhibition is 73.9% (active). In the case of `CN(C)c1ccc(C=C2C(=O)OC3(CCCC3)OC2=O)cc1` it was 0.68% (inactive); in that of `Cc1cc(C(C)(C)C)oc1C(=O)N(CC(=O)NC1CCCC1)Cc1ccc(Cl)cc1`, 6.17% (inactive).

Take `CCCNC(=O)N1CCN(C(=O)NCCC)CC1`: the inhibition was 4.47% (inactive). In the case of `O=S1(=O)CC(NCc2ccccc2)C(Nc2ccc(Cl)cc2)C1` (stereo not given) it was 0.58% (inactive). In the case of `O=[N+]([O-])c1ccc(N(CCO)Cc2ccccc2)c([N+](=O)[O-])c1` it was 0.66% (inactive); in that of `CC(=O)[C@@]12O[C@@H]1C[C@H]1[C@@H]3CC[C@H]4C[C@@H](O)CC[C@]4(C)[C@H]3CC[C@@]12C`, 0.23% (inactive); in that of `O=C(NC1CCCC1)C(=O)c1c[nH]c2ccccc12`, 3.35% (inactive). For `CCCc1nc(SCC(=O)Nc2ccc(S(=O)(=O)N(C)C)cc2)c2ccccc2n1` the value was 38.4% (active).

In the case of `COc1cc(/C=C2/SC(=S)N(Cc3ccccc3)C2=O)cc(OC)c1O`, the inhibition is 68.4% (active). For `COc1ccc(/C=C2\SC(=S)N(CCCC(=O)NC3CCCC3)C2=O)cc1OC` the value was -2.87% (inactive); for `CC(=O)N1CCSc2ccc(S(=O)(=O)N3CCC(C)CC3)cc21`, 2.25% (inactive); for `Cc1noc(C)c1S(=O)(=O)N(C)Cc1ccccc1`, 1.11% (inactive). In the case of `Fc1ccc2[nH]c3c(N4CCSCC4)ncnc3c2c1` it was 17.6% (active); in that of `O=C1NC(c2ccccc2)=NC1(Nc1ccccn1)C(F)(F)F` (stereo not given), -2.81% (inactive).

As to `COc1ccc(CNC(=O)/C(C#N)=C/c2cccc(OC)c2OC)cc1`, the inhibition was 2.96% (inactive).

For `C/C(=C/c1ccccc1)C(=O)N1CCN(c2ccccc2)CC1`, the inhibition is -2.17% (inactive). In the case of `O=C(O)c1ccc2c(c1)C(=O)N(c1ccc(/C=C/C(=O)c3ccccc3)cc1)C2=O` it was 11.8% (inactive).

Turning to `O=C(C1=C[C@H](c2ccc(C(F)(F)F)cc2)C[C@H](OCc2ccc(CO)cc2)O1)N1CCN(Cc2ccccc2)CC1`, the inhibition is -1% (inactive).
